Assay results from PubChem BioAssay.
The source made the active and inactive calls.

Columns and labels:
[1] = target: Albumin (Bos taurus) (UniProt P02769); experiment: compounds binding labelled BSA control protein – biochemical, small-molecule microarray, Alexa647 label, 635/667 nm fluorescence, artefact control for SMM control protein annotation, profiling panel (AID 1118); details: BSA-A647 binding, fluorescence 635 nm, higher = more signal;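 note: score merges 667 nm emission intensity and signal-to-noise per printed compound spot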
[2] = probe aXIP binding to arrayed compounds – biochemical, NeuroSMM set, 635/667 nm fluorescence, primary screen (AID 1119); details: small-molecule microarray, higher = more signal, called active from +8 up or from −8 down;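 note: probe is the protein aXip251-270 applied at 1 µg/mL to compound-printed slides; binding of probe to printed compounds measured as 667 nm fluorescence plus signal to noise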
[3] = probe aNOTCH3 binding on compound microarray – biochemical, small-molecule microarray, 635/667 nm fluorescence, primary screen (AID 1120); details: higher = more signal;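 note: probe is a biotin-tagged antibody raised against NOTCH3 rather than NOTCH3 protein; score merges spot fluorescence near 667 nm with spot signal to noise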
[4] = probe aNOTCH2 binding on compound microarray – biochemical, small-molecule microarray, 635/667 nm fluorescence, primary screen (AID 1121); details: higher = more signal;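 note: score merges feature fluorescence read at 667 nm with its signal to noise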
[5] = target: Carbonic anhydrase 2 (Homo sapiens) (UniProt P00918); experiment: compounds binding carbonic anhydrase 2 – biochemical, small-molecule microarray, Alexa647-labelled CAII, profiling panel (AID 1122); details: CAII-A647 binding fluorescence, higher = more signal
[6] = COS7 lysate on small-molecule microarray, probe aHis, 635 nm (AID 1123); details: COS7 cell lysate, fluorescence, higher = more signal;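 note: z-score combines 667nm fluorescence intensity with signal-to-noise per printed compound spot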
[7] = probe aLAP1 signal on lysate-treated microarray – cell lysate, small-molecule microarray, COS7 lysate, primary screen (AID 1124); details: probe aLAP1, fluorescence, higher = more signal;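 note: lysate comes from COS7 cells expressing LAP1 and is applied at 0.3 µg/mL; score merges spot fluorescence near 667 nm with signal-to-noise over triplicate slides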
[8] = tested on: Sam68 (KHDRBS1); experiment: compounds binding KHDRBS1 protein – biochemical, small-molecule microarray, 635 nm fluorescence, primary screen (AID 1125); details: higher = more signal;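 note: score merges 667 nm channel intensity with signal to noise over triplicate slides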
[9] = tested on: Chordin-like protein 2 (CHRDL2); experiment: compounds binding chordin-like 2 – biochemical, small-molecule microarray, 635 nm fluorescence, primary screen (AID 1126); details: fluorescence 635 nm, higher = more signal;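 note: printed compound slides probed with Chrdl2 protein at 4 µg/mL for 1 h at 4 C; score merges 667 nm emission intensity with signal to noise over three replicate slides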
[10] = target: Concanavalin-A (Canavalia ensiformis) (UniProt P02866); experiment: compounds binding concanavalin A lectin – biochemical, small-molecule microarray, Alexa647 label, 635 nm, artefact control for SMM control protein annotation, primary screen (AID 1127); details: ConA-A647 binding fluorescence, higher = more signal;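 note: z combines 667 nm emission intensity with signal-to-noise across three replicate slides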
Concanavalin-A (Canavalia ensiformis), sequence (P02866 whole entry, looked up): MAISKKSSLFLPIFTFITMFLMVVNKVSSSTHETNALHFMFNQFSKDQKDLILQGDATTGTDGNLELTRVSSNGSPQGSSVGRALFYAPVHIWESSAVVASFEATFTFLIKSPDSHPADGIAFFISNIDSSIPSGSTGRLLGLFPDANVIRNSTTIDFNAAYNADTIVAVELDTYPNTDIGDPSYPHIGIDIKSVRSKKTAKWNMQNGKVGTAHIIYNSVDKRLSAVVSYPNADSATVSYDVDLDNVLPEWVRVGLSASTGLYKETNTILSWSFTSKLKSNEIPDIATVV

Albumin (Bos taurus), sequence (P02769 whole entry, looked up): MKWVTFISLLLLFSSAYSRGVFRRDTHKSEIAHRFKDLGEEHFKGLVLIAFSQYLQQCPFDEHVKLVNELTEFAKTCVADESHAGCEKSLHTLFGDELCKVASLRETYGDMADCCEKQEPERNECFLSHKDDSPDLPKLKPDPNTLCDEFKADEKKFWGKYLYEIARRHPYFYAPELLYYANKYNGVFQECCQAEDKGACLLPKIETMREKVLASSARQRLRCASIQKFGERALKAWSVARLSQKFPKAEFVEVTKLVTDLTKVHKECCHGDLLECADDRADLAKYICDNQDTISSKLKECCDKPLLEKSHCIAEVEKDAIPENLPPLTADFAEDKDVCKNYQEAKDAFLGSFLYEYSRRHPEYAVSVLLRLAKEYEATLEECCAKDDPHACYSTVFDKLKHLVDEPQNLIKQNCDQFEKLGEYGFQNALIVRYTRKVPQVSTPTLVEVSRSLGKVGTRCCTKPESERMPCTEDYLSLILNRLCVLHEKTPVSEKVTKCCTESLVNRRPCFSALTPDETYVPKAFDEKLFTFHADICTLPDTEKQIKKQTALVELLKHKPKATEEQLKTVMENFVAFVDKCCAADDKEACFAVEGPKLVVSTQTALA

Compound	composite z-score [1]	composite Z-score [2]	composite z-score [3]	composite z-score [4]	composite z-score [5]	composite z-score [6]	composite z-score [7]	composite z-score [8]	composite z-score [9]	composite z-score [10]
COC(=O)C(CC#Cc1ccc2c(c1)[C@]1(C(=O)N2)[C@H](C(=O)NC[C@H](O)c2ccccc2)[C@H]2C(=O)O[C@H](c3ccccc3)[C@H](c3ccccc3)N2[C@@H]1c1ccc(OCCO)cc1)C(=O)OC	0.516	2.12 (inactive)	1.4	0.146	0.556	2.94	0.811	1.27	0.75	1.02
COCCOC(=O)N1C(=O)[C@@]2(c3ccccc31)[C@H](c1ccc(O)cc1)N1[C@H](c3ccccc3)[C@H](c3ccccc3)OC(=O)[C@H]1[C@@H]2C(=O)N1CCc2cc(OC)c(OC)cc2C1	-0.361	2.47 (inactive)	0.128	0.0712	0.136	1.76	0.288	1.32	1.44	1.13
CCN(CC)c1ccc(N2CC=CC34O[C@@H]5/C=C\CCCOC(=O)C5[C@H]3C(=O)N(C(CO)C(C)C)[C@@H]4C2=O)cc1 (stereo not given in full)	-1.18	0.0855 (inactive)	-0.165	-0.123	0.827	-0.21	-0.32	-0.384	-0.684	-0.467
COc1ccc(CCNC(=O)[C@@]2(Sc3ccc(C)cc3)CC(=O)N(Cc3ccccc3Cl)[C@@H]2c2ccc(CO)cc2I)cc1	0.331	-0.0194 (inactive)	-0.177	-0.0814	0.76	1.71	1.18	0.361	0.0024	-0.233
COCCOC(=O)N1C(=O)[C@@]2(c3ccccc31)[C@H](C(=O)Nc1nc3ccccc3s1)[C@H]1C(=O)O[C@H](c3ccccc3)[C@H](c3ccccc3)N1[C@@H]2c1ccc(OCCO)cc1	0.735	-0.533 (inactive)	0.127	-0.169	0.287	2.33	1.39	1.29	0.594	1.16
NC(=O)NCC#Cc1ccc2c(c1)[C@]1(C(=O)N2)[C@H](C(=O)N2CCCCCCC2)[C@H]2C(=O)O[C@H](c3ccccc3)[C@H](c3ccccc3)N2[C@@H]1c1ccc(OCCO)cc1	-0.946	-0.397 (inactive)	1.29	0.683	0.336	1.6	0.864	1.32	1.09	0.987
Cc1ccc(S[C@]2(C(=O)NCc3ccccc3)CC(=O)N(Cc3ccccc3)[C@@H]2c2ccc(CO)cc2)cc1	-0.398	0.115 (inactive)	-0.25	-0.149	0.654	1.86	0.569	0.176	-0.525	0.423
CCCCCN1CC=CC23O[C@@H]4C=CCOC(=O)[C@@H]4[C@H]2C(=O)N(CCCO)[C@@H]3C1=O (stereo not given in full)	1.02	1.01 (inactive)	-0.245	-0.155	0.851	2.39	0.937	1.28	-0.205	0.221
CCN(CC)c1ccc(N2CC=CC34O[C@@H]5C=CCCOC(=O)C5[C@H]3C(=O)N(CCCCCO)[C@@H]4C2=O)cc1 (stereo not given in full)	-0.515	1.07 (inactive)	0.0522	0.396	0.285	0.395	0.483	0.13	-0.218	-0.459
COCCOC(=O)N1C(=O)[C@@]2(c3cc(C#CCCO)ccc31)[C@H](c1ccc(O)cc1)N1[C@H](c3ccccc3)[C@H](c3ccccc3)OC(=O)[C@H]1[C@@H]2C(N)=O	0.136	0.257 (inactive)	-0.0967	-0.0956	0.738	0.831	1.73	0.761	-0.552	0.59
CC(C)(C)OC(=O)CC[C@]1(C(=O)N2CCCCC2)N=C(c2ccc(OCCCO)cc2)O[C@H]1c1ccccc1N=[N+]=[N-]	0.657	2.33 (inactive)	0.128	-0.0391	0.528	2.05	-0.0995	1.25	-0.292	1.19
Cc1ccc(S[C@]2(C(=O)O)CC(=O)N(C3Cc4ccccc4C3)[C@@H]2c2ccc(CO)cc2I)cc1	-0.133	-0.0549 (inactive)	-0.0725	-0.0799	0.675	1.1	0.672	-0.0018	0.0442	0.181
COc1ccc([Si](C)(C)[C@@H]2[C@@H](CCn3cc([C@H](O)c4ccccc4)nn3)O[C@]3(C(=O)N(Cc4cccc(N5CCOC5=O)c4)c4ccccc43)[C@H]2C)cc1	-0.424	0.25 (inactive)	-0.259	-0.175	-0.208	-0.359	-0.0364	-0.217	-1.14	-0.348
CN1C(=O)C2C=CC(C(O)c3ccccn3)N(Nc3ccccc3)C2C1=O (stereo not given)	-0.0756	0.0956 (inactive)	0.0711	-0.14	0.727	0.446	0.456	0.656	0.288	0.37
COCCOC(=O)N1C(=O)[C@@]2(c3cc(C#CCNC(N)=O)ccc31)[C@H](C(=O)N1CCN(c3ncccn3)CC1)[C@H]1C(=O)O[C@H](c3ccccc3)[C@H](c3ccccc3)N1[C@@H]2c1ccccc1OCCO	0.413	0.255 (inactive)	0.209	0.0066	0.358	1.08	0.427	1.31	0.867	1.02
CN(C)C(=O)[C@@]1(CCC(=O)OC(C)(C)C)N=C(c2ccc(OCCCO)cc2)O[C@H]1c1ccccc1	0.955	0.58 (inactive)	0.519	-0.0125	0.842	3.16	0.55	0.926	-0.719	0.683
COCCOC(=O)N1C(=O)[C@@]2(c3cc(C#CCNC(N)=O)ccc31)[C@H](c1ccc(O)cc1)N1[C@H](c3ccccc3)[C@H](c3ccccc3)OC(=O)[C@H]1[C@@H]2C(=O)NC[C@H](O)c1ccccc1	-0.302	0.297 (inactive)	0.108	-0.0165	0.044	0.956	0.608	1.13	1.38	1.16
CN(C)CCCCCCNC(=O)[C@H]1C[C@H]2C(=O)N[C@@H](CCCCN)C(=O)N2[C@H]1c1ccc(O)cc1	0.987	5.54 (inactive)	1.78	0.657	0.586	4.3	1.16	1.34	1.45	1.25
CC(=CC1CCCCC1)[C@@H](NC(=O)c1ccc(C(F)(F)F)cc1)c1ccc(-c2ccccc2)cc1	0.938	-0.193 (inactive)	-0.0311	0.0181	-0.0824	-0.261	-0.223	-0.946	-0.371	-0.0536
COc1ccccc1CN1C(=O)c2ccccc2[C@@H](C(=O)NCCN2CCOCC2)[C@@H]1c1ccc(CO)cc1	0.305	-0.275 (inactive)	-0.0824	-0.0548	0.769	1.29	1.08	0.287	-0.159	-0.15
CC(C)C[C@@H]1NC(=O)[C@H]2C[C@@H](C(=O)NCCCCCCNC(=O)CS)[C@@H](c3cccc(OCCO)c3)N2C1=O	-0.641	0.156 (inactive)	0.0493	-0.132	0.338	1.68	0.995	1.22	1.41	1.17
C[C@]1(C(=O)NCc2ccccc2)c2ccccc2C(=O)N(Cc2ccc(OC(F)(F)F)cc2)[C@H]1c1ccc(CO)cc1	-0.125	0.843 (inactive)	-0.211	-0.103	0.681	1.78	0.107	0.426	-0.256	0.592
COc1ccc(C(O)C2C=CC3C(=O)N(c4ccccc4)C(=O)C3N2Nc2ccc([N+](=O)[O-])cc2)cc1OCc1ccccc1 (stereo not given)	0.927	-0.114 (inactive)	1.33	0.708	0.591	1.53	1.22	1.16	0.471	1.14
Cc1c(NC(=O)CC#N)c(=O)n(-c2ccccc2)n1C	0.407	0.676 (inactive)	0.0876	-0.193	-0.064	0.0776	0.037	0.529	0.563	0.0636
[N-]=[N+]=Nc1ccccc1C[C@]1(C(=O)NCCN2CCOCC2)N=C(c2ccc(OCCCO)cc2)O[C@H]1c1ccccc1	0.323	0.619 (inactive)	0.194	-0.0849	0.597	2.7	0.203	1.3	0.497	0.702
CC(=O)NCCCC[C@@H]1NC(=O)[C@@H]2C[C@H](C(=O)NCCCCCCNC(=O)CS)[C@H](c3ccc(O)cc3)N2C1=O	-0.0424	-0.202 (inactive)	-0.256	-0.129	0.597	0.846	0.386	0.464	-0.573	0.647
[N-]=[N+]=NCc1ccccc1C[C@@]1(C(=O)NCC(O)CO)N=C(c2ccc(OCCCO)cc2)O[C@@H]1c1ccccc1CN=[N+]=[N-] (stereo not given in full)	1.01	-0.082 (inactive)	0.319	-0.0335	0.546	3.29	-0.0011	1.29	-0.257	1.1
[N-]=[N+]=NCc1ccccc1[C@@H]1OC(c2ccc(OCCCO)cc2)=N[C@]1(Cc1ccccc1)C(=O)N1CCCCC1	0.763	-0.623 (inactive)	0.211	0.0215	0.471	1.52	-0.0921	1.32	0.581	1.14
CC(C)=CCCC(C)=CC(O)C1C=CC2C(=O)N(c3ccccc3)C(=O)C2N1Nc1ccccc1 (stereo not given)	0.977	-0.0662 (inactive)	0.461	0.251	0.646	1.52	0.78	1.27	-0.0528	1.14
